Bioassay records from PubChem BioAssay.
This excerpt belongs to a sample that is enriched for hits.
Giardia FBPA inh: Giardia lamblia aldolase inhibition; A8B2U2; purified Giardia FBPA; Potency, µM (series often up to 59.6 µM), hits mostly inhibitors; 290,000 compounds, 0.71% hits; further: nearly all actives have a fitted effect of over 55% in size
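Giardia FBPA (40 nM reagent) was preincubated 10 min at RT with compound (up to 57.5 uM final), then substrate plus GAPDH/TPI/NAD/arsenate coupling system with diaphorase/resazurin was added; resorufin fluorescence (525/598 nm) was read after 20 min.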
Tb PYK inh: T. brucei pyruvate kinase inhibition; Potency, µM (series often up to 76.8 µM), most hits filed as inhibitors; AID 624173; TbPYK enzyme, Kinase-Glo Plus ATP luminescence, 45 min; 410,000 compounds, 0.12% hits; Q57TT1; further: nearly all actives have a fitted effect of over 50% in size
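Enzyme and substrate buffer are dispensed first and compound is pin-transferred. ADP at 130 uM final then starts the reaction, which runs 45 min at room temperature. Detection reagent is added for 10 min before luminescence is imaged.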
Shiga toxin inh: blocks Shiga toxin action in Vero cells | Vero cells, Shiga toxin protein synthesis inhibition reporter | inhibition, % at 38.7 µM | AID 2315 | 290,000 compounds, 9.2% hits; in the data active means inhibition mostly above about 28%, no sharp cut-off; inactive means mostly below about 43%
CHX counter-1: counter-screen for Shiga toxin inhibitors: cycloheximide protein synthesis inhibition | cell reporter, cycloheximide protein synthesis inhibition counterscreen | max response, % | 300,000 compounds, 12% hits; in the data active means max response mostly above about 13%, no sharp cut-off; inactive means mostly below about 14%; further: read at 38.3 µM for the half of the compounds with a filed dose
RE007 growth inh: less growth of the S. pombe RE007 Vpr strain | S. pombe RE007 Vpr strain, BacTiter-Glo ATP luminescence, 24 h | Potency, µM (titrated, usually from 92.2 µM), hits mostly inhibitors | 360,000 compounds, 0.21% hits | AID 651644; active means well fitted falling curve with a large enough effect; inconclusive means small, poorly fitted or top-dose-only effect; inactive means no such curve, though single readings can be large or run the other way; further: nearly all actives have a fitted effect of over 50% in size
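Fission yeast strain RE007, carrying one chromosomally integrated HIV-1 vpr copy, was seeded at OD 0.01 in PMG+AL medium with 23 nL pinned compound. After 24 h at 30 °C and 99% humidity, viability was read by BacTiter-Glo luminescence.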
LmPK inhibitor: blocks Leishmania mexicana pyruvate kinase activity; Q27686; purified LmPK, Kinase-Glo ATP luminescence, 1 h; Potency, µM (highest dose often 57.5 µM), usual class: inhibitors; 290,000 compounds, 0.37% hits
Target sequence (Q27686 whole entry, looked up): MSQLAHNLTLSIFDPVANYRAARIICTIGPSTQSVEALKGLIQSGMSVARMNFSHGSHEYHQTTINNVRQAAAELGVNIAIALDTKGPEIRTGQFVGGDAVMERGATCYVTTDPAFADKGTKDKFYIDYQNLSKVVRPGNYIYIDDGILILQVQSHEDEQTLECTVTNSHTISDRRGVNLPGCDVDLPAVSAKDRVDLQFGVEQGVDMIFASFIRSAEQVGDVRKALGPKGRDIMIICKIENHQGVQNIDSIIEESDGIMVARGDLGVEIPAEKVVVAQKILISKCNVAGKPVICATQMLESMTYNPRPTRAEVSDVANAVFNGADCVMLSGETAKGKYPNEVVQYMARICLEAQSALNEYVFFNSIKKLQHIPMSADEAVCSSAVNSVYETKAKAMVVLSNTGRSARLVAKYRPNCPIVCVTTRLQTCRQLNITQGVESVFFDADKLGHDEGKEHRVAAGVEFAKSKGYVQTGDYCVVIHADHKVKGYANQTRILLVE
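Purified LmPK (0.1 nM) with 0.5 mM PEP and 0.1 mM ADP in imidazole buffer pH 7.2 with MgCl2/KCl, 1 h at room temperature. ATP formed was read by luciferase luminescence and normalized to no-enzyme and uninhibited controls.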
CHX counter-2: protein synthesis counter-screen activity for Shiga toxin hits. AID 2318. shares compounds with Shiga toxin inh. Potency, µM (series often up to 38.3 µM), usual class: activators. 510 compounds, 3% hits. Cycloheximide counterscreen, protein synthesis reporter, Shiga toxin assay; calls by dose curve
Hits are given with their value; [ ] = dose if it differs, or a comment. Unless noted, the call rests on the fitted dose curve; in most records, active means well fitted curve in the direction sought with a large enough effect; inconclusive means small, poorly fitted or top-dose-only effect, or another doubt; inactive means no such curve, though single readings can be large; an effect the other way counts as inactive or inconclusive.

How did Nc1cc(N)nc(SCC(=O)Nc2ccc(Br)cc2Cl)n1 do in these assays?
Giardia FBPA inh: inactive; Tb PYK inh: inactive; Shiga toxin inh: 48; CHX counter-1: inactive; RE007 growth inh: inconclusive; LmPK inhibitor: inactive; CHX counter-2: inconclusive

How did CNc1ccc(/C=C(\CCC(=O)O)c2nc3ccccc3s2)cc1[N+](=O)[O-] do in these assays?
Giardia FBPA inh: inactive; Tb PYK inh: inactive; Shiga toxin inh: 65; CHX counter-1: inactive; RE007 growth inh: inactive; LmPK inhibitor: inactive; CHX counter-2: inactive

Results for COC(=O)Cc1c(C)c2ccc(OC(=O)c3ccco3)cc2oc1=O ?
Giardia FBPA inh: inactive; Tb PYK inh: inactive; Shiga toxin inh: inactive; CHX counter-1: inactive; RE007 growth inh: inactive; LmPK inhibitor: inactive

What do the screens show for `Cc1c(C(=O)Nc2ccc(F)cc2)oc2ccc(S(=O)(=O)N3CCCCCC3)cc12`?
Tb PYK inh: inactive

Results for OC1CCN(C(=S)NCCc2ccccc2)CC1 ?
Giardia FBPA inh: inactive; Tb PYK inh: inactive; Shiga toxin inh: inactive; CHX counter-1: inactive; RE007 growth inh: inactive; LmPK inhibitor: inactive

Results for c1ccc2c(NCCc3c[nH]c4ccccc34)c3ccccc3nc2c1 ?
Giardia FBPA inh: inactive; Tb PYK inh: inactive; Shiga toxin inh: inactive; CHX counter-1: inactive; LmPK inhibitor: inactive

How did COc1ccccc1N(CCC#N)C(=O)CSc1nc(-c2ccccc2)cn1N do in these assays?
Giardia FBPA inh: inactive; Tb PYK inh: inactive; Shiga toxin inh: 74.5; CHX counter-1: inactive; RE007 growth inh: inactive; LmPK inhibitor: inactive; CHX counter-2: inactive

Results for CCCOc1cccc(C(=O)Nc2ccc(CN3CCOCC3)cc2)c1 ?
Giardia FBPA inh: inactive; Tb PYK inh: inactive; Shiga toxin inh: inactive; CHX counter-1: inactive; RE007 growth inh: inactive; LmPK inhibitor: inactive

How did CCOC(=O)N1CCN(C(=O)CSc2nnc(-c3ccc(Cl)s3)o2)CC1 do in these assays?
Giardia FBPA inh: inactive; Shiga toxin inh: inactive; CHX counter-1: inactive; LmPK inhibitor: inactive

What do the screens show for `CCCC(=O)Nc1cnc(NC(=O)c2cccc(F)c2)cc1C`?
Giardia FBPA inh: inactive; Tb PYK inh: inactive; Shiga toxin inh: 66.8; CHX counter-1: inactive; RE007 growth inh: inactive; LmPK inhibitor: inconclusive; CHX counter-2: 1.59µM

How did CCn1c(SCC(=O)O)nnc1-c1ccc2[nH]c(C)c(C)c2c1 do in these assays?
Giardia FBPA inh: inactive; Tb PYK inh: inactive; Shiga toxin inh: 27; CHX counter-1: inactive; RE007 growth inh: inactive; LmPK inhibitor: inactive; CHX counter-2: inactive

Results for COc1ccc2nc(SCC(=O)Nc3ccc4c(c3)CCC4)[nH]c2c1 ?
Giardia FBPA inh: inactive; Tb PYK inh: inactive; Shiga toxin inh: 42; CHX counter-1: inactive; RE007 growth inh: inactive; LmPK inhibitor: inactive; CHX counter-2: inactive

What do the screens show for `S=C(NCCSCc1c(Cl)cccc1Cl)Nc1ccccc1`?
Giardia FBPA inh: inactive; Tb PYK inh: inactive; Shiga toxin inh: inactive; CHX counter-1: inactive; RE007 growth inh: inactive; LmPK inhibitor: inactive

How did Cc1noc(C)c1S(=O)(=O)Nc1cccc(CO)c1 do in these assays?
Tb PYK inh: inactive; Shiga toxin inh: 45; CHX counter-1: inactive; RE007 growth inh: inactive; LmPK inhibitor: inactive; CHX counter-2: inactive

How did O=C(COc1ccc(Br)cc1CNCCc1ccccc1)NCc1ccccc1 do in these assays?
Giardia FBPA inh: inactive; Tb PYK inh: inactive; Shiga toxin inh: 40; CHX counter-1: inactive; RE007 growth inh: inactive; LmPK inhibitor: inactive; CHX counter-2: inactive

Results for O=C(Cc1ccc(F)cc1)Nc1cccc2cccnc12 ?
Giardia FBPA inh: inactive; Tb PYK inh: inactive; Shiga toxin inh: 35.8; CHX counter-1: inactive; RE007 growth inh: inactive; LmPK inhibitor: inactive; CHX counter-2: inactive

What do the screens show for `COc1ccc(C(=O)NCC(c2ccc3c(c2)OCO3)N2CCN(C)CC2)cc1OC` (configuration not stated)?
Tb PYK inh: inactive

How did O=C(NC1CCCCC1)C1CCN(C(=O)NCc2ccccc2)CC1 do in these assays?
Giardia FBPA inh: inactive; Tb PYK inh: inactive; Shiga toxin inh: inactive; CHX counter-1: inactive; RE007 growth inh: inactive; LmPK inhibitor: inactive

Results for CCCn1c(=O)c2sccc2n2c(CCCC(=O)N3CCN(c4cccc(C)c4C)CC3)nnc12 ?
Tb PYK inh: inactive

How did CSc1nc2cc3c(cc2n1C(=O)c1ccc(C)cc1)OCCO3 do in these assays?
Giardia FBPA inh: inactive; Tb PYK inh: inactive; Shiga toxin inh: 80.0; CHX counter-1: inactive; RE007 growth inh: inactive; LmPK inhibitor: inactive; CHX counter-2: inconclusive

Results for COc1ccccc1CNC(=O)Cn1cc([N+](=O)[O-])ccc1=O ?
Tb PYK inh: inactive; Shiga toxin inh: 50.3; CHX counter-1: inactive; RE007 growth inh: inactive; LmPK inhibitor: inactive; CHX counter-2: inactive

How did COc1cc(CNC[C@H]2O[C@@H](n3ccc(N)nc3=O)[C@H](O)[C@@H]2O)ccc1OCc1ccc(C)cc1 do in these assays?
Tb PYK inh: inactive; RE007 growth inh: inactive

Results for CCn1c(SCC(=O)Nc2cc(C)on2)nnc1-c1cccc(C)c1 ?
Giardia FBPA inh: inactive; Tb PYK inh: inactive; Shiga toxin inh: 93.4; CHX counter-1: inactive; RE007 growth inh: inactive; LmPK inhibitor: inactive; CHX counter-2: inactive

Results for O=C1c2ccccc2C(=O)c2c1ccc1c(=O)n(C3CCCCC3)[nH]c21 ?
Giardia FBPA inh: inconclusive; Tb PYK inh: inactive; Shiga toxin inh: 27; CHX counter-1: inactive; RE007 growth inh: inconclusive; LmPK inhibitor: inactive; CHX counter-2: inactive

What do the screens show for `Cc1cc(NC(=O)c2ccc(Br)o2)ccc1NC(=O)c1ccco1`?
Giardia FBPA inh: inactive; Tb PYK inh: inactive; Shiga toxin inh: 61; CHX counter-1: inactive; RE007 growth inh: inconclusive; LmPK inhibitor: inconclusive; CHX counter-2: inactive

What do the screens show for `O=C(CSc1nnc(-c2ccccn2)o1)Nc1ccccc1C(F)(F)F`?
Giardia FBPA inh: inactive; Tb PYK inh: inactive; Shiga toxin inh: 63.1; CHX counter-1: inactive; RE007 growth inh: inactive; LmPK inhibitor: inactive; CHX counter-2: inactive

Results for O=C1C(Cl)=C(Nc2ccccc2)C(=O)c2ccccc21 ?
Giardia FBPA inh: inconclusive; Tb PYK inh: inactive; Shiga toxin inh: 68.8; CHX counter-1: inactive; RE007 growth inh: inactive; LmPK inhibitor: inactive; CHX counter-2: inconclusive

Results for COc1ccc(-c2noc(Cc3ccc(Cl)cc3)n2)cc1OC ?
Giardia FBPA inh: inactive; Tb PYK inh: inactive; Shiga toxin inh: inactive; CHX counter-1: inactive; RE007 growth inh: inactive; LmPK inhibitor: inactive

What do the screens show for `c1ccc2[nH]c(CN3CCOCC3)nc2c1`?
Giardia FBPA inh: inactive; Tb PYK inh: inactive; Shiga toxin inh: inactive; CHX counter-1: inactive; RE007 growth inh: inactive; LmPK inhibitor: inactive

How did O=C(NCC1CCCO1)Nc1ccc2c(c1)OCO2 (configuration not stated) do in these assays?
Giardia FBPA inh: inactive; Tb PYK inh: inactive; Shiga toxin inh: 43; CHX counter-1: inactive; RE007 growth inh: inactive; LmPK inhibitor: inactive; CHX counter-2: inconclusive
